Measurements: PubChem BioAssay AID1662 (Broad Institute, 2009)
Out of some 300,000 compounds screened, about 4,000 (1.3%) were called active. This excerpt belongs to a sample that is enriched for actives. A number with no mark means an inactive call.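 How the source made its calls: active means mean replicate score, as percent of positive control median, at least 50; inconclusive means mean below 50 but one replicate at or above 50; inactive means mean and every replicate below 50.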

Experiment: S. pyogenes SKKanGAS growth inhibitors in kanamycin, primary screen, streptokinase expression inhibitor project, SKKanGAS strain, BacTiter-Glo luminescence (AID 1662);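 further: strain carries kanamycin resistance gene driven by streptokinase promoter and grows in 40 µg/ml kanamycin; loss of luminescence reflects streptokinase promoter inhibition or plain growth inhibition; 0% = median of DMSO wells and 100% = positive control at its reference dose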
Details: 6 h, at 7.5 µM, stronger effect = higher value

Which inhibition does the source give for `Cc1cc([N+](=O)[O-])ccc1NC(=O)c1ccc(NC(=O)C(C)C)cc1` here?
Its inhibition is 10.6%.

For `COc1ccc(NC(=O)CS(=O)(=O)c2ccccc2)cc1`, which inhibition is on record?
Its inhibition is -4.25%.

For `COc1cc(C2C(C(=O)c3ccco3)=C(O)C(=O)N2c2cc(C)on2)ccc1OCc1ccccc1` (stereo not drawn), which inhibition is on record?
Its inhibition is 2.64%.

With `O=C1c2ccccc2C(=O)C1c1ccccc1F` as the compound, how does the inhibition read?
The inhibition was 0.629%.

For `COc1cc(OC)c(OC)cc1CN1CCN(C(=O)c2cccc3ccccc23)CC1`, which inhibition is on record?
Its inhibition is -1.09%.

With `COC(=O)N/N=C/c1c[n+]([O-])c2ccccc2[n+]1[O-]` as the compound, how does the inhibition read?
Its inhibition is 50.6% (active).

Which inhibition does the source give for `O=c1c([N+](=O)[O-])cccn1Cc1ccc(F)cc1Cl` here?
The inhibition was 55.4% (active).

Which inhibition does the source give for `COc1cc(/C=C(\C#N)c2nc3c(s2)CC(C)CC3)ccc1O` (stereo not drawn) here?
Its inhibition is 10.1%.

Which inhibition does the source give for `COc1ccccc1Oc1nc(-c2cccnc2)nc2ccccc12` here?
Its inhibition is 5.74%.

For `CC(C)S(=O)(=O)c1csc(NC(=O)Nc2ccc(Cl)cc2)c1Cl`, which inhibition is on record?
Its inhibition is 60% (active).

For `O=C(CCCCCn1c(=S)[nH]c2cc3c(cc2c1=O)OCO3)N1CCN(c2ccc(F)cc2)CC1`, which inhibition is on record?
The inhibition was 4.31%.

For `COC(=O)N/N=C/c1cn(CCCOc2ccc(C)cc2)c2ccccc12`, which inhibition is on record?
Its inhibition is 8.83%.

For `CN(CCO)c1ccc(/C=N/Nc2nncc3ccccc23)cc1`, which inhibition is on record?
Its inhibition is 68.8% (active).

For `CSCCC(NS(=O)(=O)c1ccccc1F)C(=O)N1CC=C(c2ccccc2)CC1` (stereo not drawn), which inhibition is on record?
Its inhibition is -1.43%.

Which inhibition does the source give for `COc1ccccc1CCNC(=O)c1c(C)nn(CC(C)C)c1Cl` here?
Its inhibition is -0.777%.

With `Cc1ccc(C)c(N2CCN(C(=O)CCCCn3c(=O)[nH]c4ccccc4c3=O)CC2)c1` as the compound, how does the inhibition read?
The inhibition was 10.5%.

For `COc1cc(/C=N/Nc2nn3cnnc3c3ccccc23)cc(OC)c1OC`, which inhibition is on record?
The inhibition was -2.2%.

For `CCS(=O)(=O)Nc1cccc(-c2cc(-c3ccccc3)c3cc(C)ccc3n2)c1`, which inhibition is on record?
Its inhibition is 97.3% (active).

With `Cc1ccc2nc(-c3ccncc3)cc(C(=O)Nc3ccncc3)c2c1` as the compound, how does the inhibition read?
Its inhibition is 1.9%.

Which inhibition does the source give for `CC(C)(C)NC(=O)C(=O)NN=C1CCCCCCC1` here?
The inhibition was -3.09%.

For `COc1c(N2CCN(C(=S)Nc3ccccc3F)C(C)C2)c(F)cc2c(=O)c(C(=O)O)cn(C3CC3)c12` (stereo not drawn), which inhibition is on record?
The inhibition was 104% (active).

With `O=[N+]([O-])c1ccc(N(CCO)Cc2ccccc2)c([N+](=O)[O-])c1` as the compound, how does the inhibition read?
The inhibition was 4.42%.

Which inhibition does the source give for `NS(=O)(=O)c1ccc(CCNC(=O)CN2C(=O)c3ccccc3S2(=O)=O)cc1` here?
The inhibition was -2.59%.

Which inhibition does the source give for `C=CCOc1cccc(C2C(C(=O)c3ccc(C)o3)=C(O)C(=O)N2c2nnc(C)s2)c1` (stereo not drawn) here?
The inhibition was 7.43%.

Which inhibition does the source give for `CCN1CCN(C(=O)N(Cc2ccc(Cl)cc2)S(=O)(=O)c2ccc(C)cc2)CC1` here?
Its inhibition is -0.707%.

Which inhibition does the source give for `Cc1ccc(C2Nc3cccc4cccc(c34)N2)cc1` here?
Its inhibition is 9.05%.

For `CC1CCN(C(NC(=O)c2ccco2)C(=O)c2ccccc2)CC1` (stereo not drawn), which inhibition is on record?
Its inhibition is -2.13%.

With `Cc1c(CN2CCC(n3nccc3NC(=O)CCc3ccccc3)CC2)cnn1C` as the compound, how does the inhibition read?
The inhibition was 1.52%.

For `CCCc1ccc(OCC(=O)NNC(=S)NC(=O)c2ccco2)cc1`, which inhibition is on record?
Its inhibition is 113% (active).

With `O=C(O)CC(Cn1cnnn1)c1ccccc1` (stereo not drawn) as the compound, how does the inhibition read?
Its inhibition is -1.95%.

For `Cc1ccc2nc(Nc3ccccc3)cc(C)c2c1`, which inhibition is on record?
Its inhibition is 0.508%.

With `FC(F)(F)c1cccc(-c2cc3ccccc3nc2N2CCCC2)c1` as the compound, how does the inhibition read?
The inhibition was 51.7% (active).

With `O=C(Nc1ccc(Cl)cn1)Nc1cccs1` as the compound, how does the inhibition read?
Its inhibition is -3.53%.

With `Cn1c(=O)oc2cc(S(=O)(=O)NCCC(=O)NCc3ccccc3Cl)ccc21` as the compound, how does the inhibition read?
The inhibition was 2.05%.

Which inhibition does the source give for `NNC(=O)c1ccc(COCC(F)(F)C(F)F)cc1` here?
The inhibition was -2.77%.

For `COc1ccc(Cl)cc1N(CC(=O)N1CCCCC1)S(C)(=O)=O`, which inhibition is on record?
The inhibition was -8.05%.

Which inhibition does the source give for `COc1ccc(OC)c(S(=O)(=O)Nc2cccc(-c3ccc4nncn4n3)c2)c1` here?
The inhibition was -5.29%.

With `CCOc1ccc(NC(=O)NNC(=O)c2ccc(Cl)cc2Cl)cc1` as the compound, how does the inhibition read?
Its inhibition is -4.81%.

For `CC(=O)Nc1cccc(C(=O)OCC(=O)Nc2nnc(-c3ccccc3)o2)c1`, which inhibition is on record?
Its inhibition is 13.3%.

Which inhibition does the source give for `Cc1ccc(-c2nn(-c3ccccc3)cc2/C=C2\SC(=S)N(CCCCCC(=O)O)C2=O)o1` here?
Its inhibition is 103% (active).

Which inhibition does the source give for `O=C(COC(=O)c1ccccc1)Nc1ccccc1Sc1ccccc1` here?
Its inhibition is 58.2% (active).

For `O=S(=O)(c1cccc(-c2cn3ccccc3n2)c1)N1CCCC1`, which inhibition is on record?
The inhibition was -3.54%.

For `O=C(Nc1ccccc1Cl)NC1(C(=O)N2CCOCC2)CCCCC1`, which inhibition is on record?
The inhibition was -13%.

Which inhibition does the source give for `C=CCNC(=O)c1ccc2c3n(nc2c1)-c1ccc(C)cc1CO3` here?
Its inhibition is -8.54%.

Which inhibition does the source give for `Nc1cccc2c1C(=O)N(Cc1nnc(-c3ccccc3Br)o1)C2=O` here?
The inhibition was -13.7%.

With `O=C1CC2(CCCC2)Oc2ccc(Cl)cc21` as the compound, how does the inhibition read?
The inhibition was 9.19%.

Which inhibition does the source give for `Cc1cccc(NC(=S)NCCN(C2CCCCC2)C2CCCC2)c1` here?
Its inhibition is -5.79%.

With `N#CC1(NC(=O)COC(=O)Cc2n[nH]c(=O)c3ccccc23)CCCCC1` as the compound, how does the inhibition read?
The inhibition was -3.3%.

With `O=C(Nc1ccc(S(=O)(=O)Nc2ncccn2)cc1)C12CC3CC(CC(C3)C1)C2` as the compound, how does the inhibition read?
Its inhibition is 7.21%.

For `COc1ccc(CCNC2=CC(=O)CC(C)(C)C2)cc1`, which inhibition is on record?
The inhibition was -6.22%.

For `CCOCC(=O)Nc1ncc(S(=O)(=O)c2ccc([N+](=O)[O-])cc2)s1`, which inhibition is on record?
Its inhibition is -0.334%.

For `Cc1ccnc2nc(C(=O)Nc3nnc(-c4ccccc4)o3)nn12`, which inhibition is on record?
The inhibition was 1.08%.

For `CC(=O)N1CCOc2ccc(S(=O)(=O)N3CCN(c4cccc(C(F)(F)F)c4)CC3)cc21`, which inhibition is on record?
Its inhibition is 2.46%.

For `O=C(c1cc2c(s1)CCC2)N1CCN(c2ccccc2)CC1`, which inhibition is on record?
The inhibition was 3.4%.

With `O=C(Nc1cccc(C(F)(F)F)c1)c1ccc(N2CCNCC2)c([N+](=O)[O-])c1` as the compound, how does the inhibition read?
Its inhibition is -0.102%.

With `O=C(Nc1cccc(Cl)c1)c1cncn1-c1ccc(F)cc1` as the compound, how does the inhibition read?
The inhibition was -0.257%.

For `Cc1ccc(/C=C/C(=O)Nc2ccc([N+](=O)[O-])c(NC(=O)/C=C/c3ccc(C)o3)c2)o1`, which inhibition is on record?
The inhibition was 6.98%.

Which inhibition does the source give for `Brc1ccccc1C1Nc2cccc3cccc(c23)N1` here?
The inhibition was 56.8% (active).

With `O=C(CCc1ccccc1)NNC(=O)COc1ccc(Cl)cc1` as the compound, how does the inhibition read?
The inhibition was 5.54%.

Which inhibition does the source give for `CC(=O)NC(=S)Nc1ccc(NC(=S)NC(=O)c2ccc([N+](=O)[O-])cc2)cc1` here?
The inhibition was 60.3% (active).

Which inhibition does the source give for `Oc1ccccc1C1=NN(c2ccccc2)C(c2ccccc2)C1` (stereo not drawn) here?
The inhibition was 93.5% (active).

With `CCCC(=O)Nc1nc2ccc(NC(=O)c3c(F)c(F)c(OC)c(F)c3F)cc2s1` as the compound, how does the inhibition read?
Its inhibition is 71.5% (active).

Which inhibition does the source give for `COc1ccc(Cl)cc1C(=O)NNC(=S)NC1CCCC1` here?
The inhibition was -3.8%.

With `CCOC(=O)c1oc2ccccc2c1NC(=O)c1cccs1` as the compound, how does the inhibition read?
The inhibition was -5.47%.

With `Cc1ccc(Oc2nc(-c3ccccn3)nc3ccccc23)cc1` as the compound, how does the inhibition read?
The inhibition was 76.2% (active).

With `Cc1cc(C(=O)CCC(=O)NNC(=O)c2ccccc2O)c(C)s1` as the compound, how does the inhibition read?
The inhibition was 12.7%.

Which inhibition does the source give for `O=C(O)C(c1ccccc1)N1C(=O)/C(=C\c2ccc(-c3cccc(Cl)c3)o2)SC1=S` (stereo not drawn) here?
Its inhibition is 94% (active).

Which inhibition does the source give for `c1ccc(-c2nc(NCc3ccco3)c3ccccc3n2)cc1` here?
The inhibition was -7.68%.

Which inhibition does the source give for `O=c1c([N+](=O)[O-])cc(C(F)(F)F)cn1Cc1cccc(Cl)c1` here?
Its inhibition is -8.03%.

For `COc1ccccc1/C=N/Nc1nc(C)c(C(C)=O)s1`, which inhibition is on record?
Its inhibition is -9.03%.

For `O=S(=O)(c1cccc(C(F)(F)F)c1)N1CCN(c2cnccn2)CC1`, which inhibition is on record?
The inhibition was 0.567%.

For `Cc1nnc(SCC(=O)Nc2cccc(N)c2)n1-c1ccccc1`, which inhibition is on record?
Its inhibition is 8.19%.

Which inhibition does the source give for `O=c1[nH][nH]c(C(F)(F)F)c1C=NCc1ccccc1Cl` here?
Its inhibition is -1.93%.

For `O=C(NCC(c1cccs1)N1CCOCC1)c1cc(-c2ccccn2)nc2ccccc12` (stereo not drawn), which inhibition is on record?
The inhibition was -7.21%.

Which inhibition does the source give for `Cc1ccc2cccc(S(=O)(=O)N3CCN(c4ccccc4F)CC3)c2n1` here?
The inhibition was -8.1%.

With `O=C(NCC(=O)N1CCN(c2ccccc2O)CC1)c1ccc2ccccc2c1` as the compound, how does the inhibition read?
The inhibition was 11.7%.

For `CC(=O)Nc1ccc(NS(=O)(=O)c2ccc3c(c2)NC(=O)CC(=O)N3)cc1`, which inhibition is on record?
Its inhibition is -2.61%.

Which inhibition does the source give for `CCOc1ccc(C(=O)Nc2cc(Cl)ccc2-n2cncn2)cc1OC` here?
Its inhibition is -2.54%.

With `Cc1[nH]n(-c2ccccc2)c(=O)c1CCOC(=O)c1ccc(C(F)(F)F)cc1` as the compound, how does the inhibition read?
The inhibition was 3.86%.

Which inhibition does the source give for `CC(C)(C)C(=O)NNC(=O)c1ccc(Oc2cc(Cl)cc(Cl)c2)o1` here?
The inhibition was 0.127%.

With `NS(=O)(=O)c1ccc(NC(=S)NC(=O)c2cccc(Br)c2)cc1` as the compound, how does the inhibition read?
Its inhibition is 0.49%.

Which inhibition does the source give for `COc1ccc(C(=O)NC(=S)NNC(=O)CCc2ccccc2)cc1` here?
Its inhibition is 9.14%.

Which inhibition does the source give for `COCCSc1nnc(NC(=O)CCS(=O)(=O)Cc2ccccc2)s1` here?
Its inhibition is -1.08%.

Which inhibition does the source give for `O=[N+]([O-])c1cc(Br)c(O)c(/C=N/Nc2nc3ccccc3s2)c1` here?
The inhibition was 92% (active).

Which inhibition does the source give for `O=C(NNC(=S)NC(=O)c1cn(-c2ccccc2)nc1-c1ccccc1)c1ccncc1` here?
The inhibition was 99.7% (active).

Which inhibition does the source give for `c1ccc2c(c1)OCC(CNc1ncnc3nc[nH]c13)O2` (stereo not drawn) here?
The inhibition was 0.403%.

For `COc1ccccc1-c1nc(SC)n[nH]1`, which inhibition is on record?
Its inhibition is -1.68%.

Which inhibition does the source give for `COc1ccc(-c2n[nH]c(C)c2-c2ccccc2OC)c(O)c1` here?
The inhibition was 1.39%.

Which inhibition does the source give for `Cc1cc(C)c(NC(=O)C[N+](C)(C)CC(O)COc2cccc3ccccc23)c(C)c1` (stereo not drawn) here?
Its inhibition is 29%.

For `CCOC(=O)C1(CCOc2ccccc2)CCN(Cc2cc(OC)cc(OC)c2)CC1`, which inhibition is on record?
Its inhibition is -5.86%.

Which inhibition does the source give for `C=CC1=C(C(=O)O)N2C(=O)[C@@H](NC(=O)/C(=N/OCC(=O)O)c3csc(N)n3)[C@H]2SC1` here?
Its inhibition is 109% (active).

For `CCOc1ccc(C(=O)NC(=S)Nc2ccc(N3CCOCC3)c(Cl)c2)cc1[N+](=O)[O-]`, which inhibition is on record?
Its inhibition is 84% (active).

With `Cc1ccccc1C(=O)Nc1ccccc1Sc1ccccc1` as the compound, how does the inhibition read?
Its inhibition is 25.4%.
